BAZ2B inh = BAZ2B (human) inhibition | AlphaScreen BAZ2B-H3K14Ac peptide displacement | hit rate 4.4% among 360,000 | Potency, µM (series often up to 114 µM), inactives show at the top dose activity change, negative = inhibition, actives largely listed as inhibitors | Q9UIF8; further: potency means the concentration at half of the fitted maximal effect; on the % scale 0 is the no-effect control and ±100 the full control effect; nearly all actives have a fitted effect of over 60% in size
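AlphaScreen displacement of biotin-H3(5-23)K14Ac peptide (50 nM final) from BAZ2B (50 nM final) in PBS pH 7.4, 0.01% Tween-20; complex preformed 30 min RT, then compounds (top 110 uM) 30 min RT, beads 20 min dark.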
PLK1 PBD inh = blocks phosphopeptide binding to human PLK1 polo-box domain; P53350; Plk1 PBD binding of FITC phosphopeptide, fluorescence polarization; Potency, µM, for inactives: max response, negative = inhibition, actives largely listed as inhibitors; hit rate 2.8% among 360,000; further: potency means the concentration at half of the fitted maximal effect; series mostly up to about 57 µM; on the % scale 0 is the no-effect control and ±100 the full control effect; nearly all actives have a fitted effect of over 65% in size
PI5P4Ka inh = blocks human PI5P4K alpha kinase activity. P48426. PI5P4Kalpha enzyme, ADP-Glo luminescence, 60 min; hits give low values. max response, %. hit rate 1.2% among 330,000. AID 652105; active means max response of -50% or lower; inconclusive means between -30% and -50%; inactive means -30% or higher; further: value at the top dose of about 77 µM; on the % scale 0 is the no-effect control and ±100 the full control effect
Target sequence (P48426 whole entry, looked up): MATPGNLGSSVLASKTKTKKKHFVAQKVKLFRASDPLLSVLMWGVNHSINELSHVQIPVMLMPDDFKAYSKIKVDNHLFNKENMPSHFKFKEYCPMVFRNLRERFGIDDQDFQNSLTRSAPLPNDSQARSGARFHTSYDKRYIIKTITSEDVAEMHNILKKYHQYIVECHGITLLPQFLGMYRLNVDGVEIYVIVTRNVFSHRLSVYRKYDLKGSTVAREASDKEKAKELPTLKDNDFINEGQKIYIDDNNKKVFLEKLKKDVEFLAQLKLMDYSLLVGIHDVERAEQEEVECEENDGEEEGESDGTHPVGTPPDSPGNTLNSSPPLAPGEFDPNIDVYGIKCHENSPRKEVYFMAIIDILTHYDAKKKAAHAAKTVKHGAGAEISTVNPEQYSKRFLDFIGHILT
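Quantitative HTS of the MLSMR library against PI5P4Kalpha with substrate. ATP added last at 5 microM final; room temperature, 60 minutes. Remaining ATP depleted, ADP converted and read as luminescence.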
G9a inh = inhibitors of human histone lysine methyltransferase G9a | hit rate 8.8% among 350,000 | Potency, µM (highest dose often 102 µM), without a hit: at the highest dose activity, negative = inhibition, most hits filed as inhibitors | Q96KQ7 | AID 504332 | G9a H3K9 monomethylation, AlphaScreen, 2 h; further: potency means the concentration at half of the fitted maximal effect; on the % scale 0 is the no-effect control and ±100 the full control effect; nearly all actives have a fitted effect of over 75% in size
Target sequence (Q96KQ7 913-1193 limits assumed): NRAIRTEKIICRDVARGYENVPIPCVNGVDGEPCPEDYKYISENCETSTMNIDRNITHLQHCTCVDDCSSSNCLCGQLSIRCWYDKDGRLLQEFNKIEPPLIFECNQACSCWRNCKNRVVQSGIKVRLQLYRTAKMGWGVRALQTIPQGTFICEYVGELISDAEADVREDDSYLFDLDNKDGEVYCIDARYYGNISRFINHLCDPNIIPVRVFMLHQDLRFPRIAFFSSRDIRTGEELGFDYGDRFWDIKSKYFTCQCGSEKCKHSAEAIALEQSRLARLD
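G9a (20 nM) was preincubated 15 min with compound, then reacted 2 h at room temperature with 500 nM biotin-H3K9 peptide and 20 µM SAM. Monomethyl-H3K9 detected by AlphaScreen using anti-H3K9me1 antibody.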
HP1b chromo inh = HP1-beta chromodomain-methylated histone interaction inhibition | hit rate 0.56% among 390,000 | Potency, µM (series often up to 114 µM), for the others: top-dose activity change, negative = inhibition, usual class: inhibitors | AlphaScreen HP1-beta / biotin-H3K9me3 peptide binding | AID 540317 | P83916; further: potency means the concentration at half of the fitted maximal effect; nearly all actives have a fitted effect of over 70% in size
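Compound inhibition of the preformed complex between 50 nM HP1-beta and 50 nM biotinylated H3K9me3 peptide was read by AlphaScreen. Buffer was PBS pH 7.4 with 0.01% Tween-20. Incubations ran 30 min at room temperature, with 10 ug/mL donor/acceptor beads.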
JMJD2A Tudor = inhibitors of human JMJD2A Tudor domain; O75164; AlphaScreen JMJD2A-Tudor / H3K4me3 peptide binding; Potency, µM (doses to about 114 µM), for the others: top-dose activity change, negative = inhibition, actives largely listed as inhibitors; hit rate 4.4% among 390,000; AID 504339; further: potency means the concentration at half of the fitted maximal effect; on the % scale 0 is the no-effect control and ±100 the full control effect; nearly all actives have a fitted effect of over 50% in size
Numbers without * were called inactive; u = inconclusive; x = not tested or not shown; ! = repeats disagree; [ ] = another dose, or the depositor's remark. Shown are actives, neighbours in structure and some others; about 12% of the full set was active somewhere. Unless noted, the call rests on the fitted dose curve; in most records, active means well fitted curve in the direction sought with a large enough effect; inconclusive means small, poorly fitted or top-dose-only effect, or another doubt; inactive means no such curve, though single readings can be large; an effect the other way counts as inactive or inconclusive.

SMILES	BAZ2B inh	PLK1 PBD inh	PI5P4Ka inh	G9a inh	HP1b chromo inh	JMJD2A Tudor
O=S(=O)(c1ccc(-c2ccccc2)cc1)N1CCOCC1	-5%	-8%	-3	15%[59 µM]	30%	-19%
O=C(Cc1c(O)c2ccccc2[nH]c1=O)NCc1cccc(F)c1	0%	-10%	x	3%[59 µM]	25%	-17%
Cc1ccc(-c2nc3cnccn3c2Nc2ccccc2)o1	-33%	-23%	-14	7.9µM*	u	u
CCCn1c(C(CO)Nc2nc(-c3cccc(Br)c3)cs2)nc2ccccc21 (stereo not drawn)	u	-7%	-2	45µM*	-6%	u
COc1ccc([C@H]2CC(=O)C=C(c3ccc(SC)cc3)C2)cc1	-1%	2%	1	-45%[2.33 µM]	48%	-7%
COc1ccc(N(CC(=O)NC(C)C)S(=O)(=O)c2ccc(NC(C)=O)cc2)cc1	-13%	-14%	x	1.4µM*	-4%	-29%
O=C1/C(=C/N(C(=O)c2ccco2)c2ccc(Br)cc2)Sc2ccccc21	u	u	-13	45µM*	u	56µM*
CC(NC(=O)COC(=O)c1cc([N+](=O)[O-])ccc1N1CCOCC1)c1ccc(F)cc1 (stereo not drawn)	50µM*	-7%	u	u	9%	u
CCCCN1C(=O)C(NC(C)=O)c2ccccc21 (stereo not drawn)	-5%	-3%	0	22µM*	29%	-17%
Cc1nc2cnc(N3CCOCC3)nc2n(CCc2ccccc2)c1=O	x	x	x	5%[0.501 µM]	x	x
C[C@H](CO)N1C[C@H](C)[C@H](CN(C)S(=O)(=O)c2cccc(C#N)c2)OCc2cnnn2CCCC1=O	x	30µM*	-5	x	x	x
CN(C)CC(CCC(CN(C)C)C(=O)c1ccccc1)C(=O)c1ccccc1 (stereo not drawn)	-2%	13µM*	3	45µM*	-14%	-20%
O=C(C(=O)N1CCOCC1)c1c[nH]c2ccccc12	-4%	-9%	4	x	30%	-1%
CCOC(=O)CSc1nc(-c2ccc(Cl)cc2)cc(C(F)(F)F)c1C#N	16%	x	x	27%[59 µM]	86%	62%
Cc1ccc(C(=O)NC2=NCCS2)cc1	u	x	x	9%[12.7 µM]	x	x
CCN1/C(=C/c2ccc3cc(C)cc(C)c3[n+]2CC)Sc2cc(C)ccc21	u	11%	u	16µM*	u	16µM*
CCOc1ccc(CNC(=O)c2cccc(NC(=O)C3=C(C)OCCS3)c2)cc1	50µM*	-3%	-1	u	27%	9%
CCOCCCNC(=S)N1CCCN(c2nc3c(C)c(C)ccc3cc2C#N)CC1	-4%	-5%	15	-2%	102%	41%
O=C(O)c1[nH]c2ccc(Cl)cc2c1CC(=O)N1CCN(c2ccccc2)CC1	-2%	-11%	11	50µM*	-10%	-28%
C=CCNC(=S)NNC(=O)COc1ccc(Cl)cc1Cl	10%	-15%	1	10µM*	1%	u
O=C(c1cc(C2CCCCN2C(=O)CCCc2ccccc2)on1)N1CCOCC1 (stereo not drawn)	x	2%	1	x	x	x
O=C(COC(=O)c1ccc(O)cc1O)Nc1ncc(Cl)cc1Cl	-22%	-11%	-13	6%[2.33 µM]	10%	-19%
COCCn1c(SCc2ccc(F)cc2)nc2c1c(=O)[nH]c(=O)n2C	3%	11µM*	4	x	u	-7%
O=C(NC(=S)Nc1ncccn1)c1ccccc1Cl	-26%	-6%	-4	79µM*	21%	u
COc1ccc(CCN(C)CCc2ccc(OC)c(OC)c2)cc1OC	x	-18%	5	16µM*	28%	-14%
SMILES	BAZ2B inh	PLK1 PBD inh	PI5P4Ka inh	G9a inh	HP1b chromo inh	JMJD2A Tudor
COc1cc(C)ccc1OCCOCCOc1ccccc1[N+](=O)[O-]	3%	-8%	7	-4%[59 µM]	28%	-11%
COc1ccc(Cl)cc1-c1n[nH]c(=S)n1C	24%	-12%	-15	7.9µM*	22%	6.3µM*
COc1ccccc1Cn1c(=S)[nH]c2cc(C(=O)NCCN(C)C)ccc2c1=O	-14%	-13%	3	45µM*	15%	-19%
COc1ccc(C(=O)N2CCN(Cc3cc(OC)ccc3OC)CC2)cc1	u	2%	0	32µM*	u	50µM*
N#Cc1nc(Nc2cccc(C(F)(F)F)c2)nc(NC2CCCC2)n1	x	x	x	x	x	-24%
COc1ccc(C(C2C(=O)CC(C)(C)CC2=O)C2C(=O)CC(C)(C)CC2=O)cc1	-16%	9.5µM*	-17	45µM*	58%	-17%
CCCOc1ccc(C(=O)CCN2CCN(C(=O)OCC)CC2)cc1	-27%	15µM*	-7	10µM*	19%	-23%
COc1ccc(NC(=O)Cn2nc(C)c3c(C)n(-c4ccccc4)nc3c2=O)cc1OC	-30%	x	x	u	38%	-9%
CC1(C)C2CCC1(C)C(NC(=O)COC(=O)c1ccc(S(C)(=O)=O)c([N+](=O)[O-])c1)C2 (stereo not drawn)	x	x	x	x	14%	-7%
O=C(NC1CCCC1)C1c2ccccc2OCC(=O)N1Cc1cccnc1 (stereo not drawn)	x	-12%	-1	x	x	x
O=C1Cc2ccccc2C(=O)N1c1cccc(Cl)c1	-28%	u	u	40µM*	27%	-25%
O=C(CCc1ccccc1)NNC(=O)c1ccccc1C(=O)O	1%	8%	0	10µM*	37%	-8%
O=C1C2C3C=CC(C4CC34)C2C(=O)N1/N=C/c1ccc(-c2ccc(F)cc2[N+](=O)[O-])o1 (stereo not drawn)	u	-3%	1	8.9µM*	-24%	u
Cc1cc(C(=O)O)ccc1-c1ccc(/C=C2\NC(=O)N(Cc3ccc(F)cc3)C2=O)o1	40µM*	u	-24	28µM*	11%[57 µM]	u
Cc1ccc(NC(=O)CN2C(=O)CC(c3ccco3)Sc3ccccc32)cc1Cl (stereo not drawn)	-2%	x	x	7%[59 µM]	14%	-20%
CCOc1cc(C(=O)Nc2ccc(C(=O)NCCN(CC)CC)cc2)ccc1OCC(=O)N1CCOCC1	8%	-5%	7	50µM*	40%	8%
Clc1ccc(-c2nnc(C34CC5CC(CC(C5)C3)C4)o2)cn1	-1%	19µM*	-27	23%[59 µM]	-11%	-16%[11.4 µM]
CC1CCC2(CC1)NC(=O)N(CC(=O)NCCc1ccc(F)cc1)C2=O (stereo not drawn)	13%	-9%	-1	20%[59 µM]	22%	-14%
O=C(Nc1ccc(Cl)c(Cl)c1)c1ccccc1	11%	2%	-2	-7%[2.33 µM]	61%	18%
COc1cccc(CNC(=O)CN2C(=O)COc3ccc(S(=O)(=O)Nc4ccccc4)cc32)c1	-10%	x	x	-16%[59 µM]	16%	-12%
CCOC(=O)[C@]12CCC=C1N(Cc1ccccc1)C(=O)[C@H](CC(=O)NCc1ccccc1)C2	x	-5%	3	x	x	x
Cc1ccc(C2c3c(-c4cc(C)ccc4O)n[nH]c3C(=O)N2Cc2ccco2)cc1 (stereo not drawn)	22µM*	x	x	28µM*	0%	u
COc1ccc(C2C(=O)N(C3CCCCCC3)CC(=O)N2Cc2ccccc2)cc1 (stereo not drawn)	1%	x	x	-8%[59 µM]	42%	-20%
